This passage reports outcome and AC50 results from PubChem BioAssay (EPA / NIEHS).

SMILES strings stand for the structures. Inconclusive results are not listed. Calls of active or inactive are those of the source. How the source made its calls, unless noted: active means hit-call score of the fitted dose curve at least 0.9, where 1 is the maximum; inactive means score below 0.9.

Test [1] deals with Oxysterols receptor LXR-alpha (Homo sapiens) (UniProt Q13133). Nature of the test: ATG_LXRa_TRANS: Attagene TRANS-FACTORIAL HepG2 Assay for human Liver X Receptor alpha (LXRa) (AID 2282980; active means hit-call score of the fitted dose curve at least 0.9, where 1 is the maximum). The settings on record: HepG2 Attagene TRANS reporter, LXRa transactivation. Summed up: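 In this multiplexed TRANS system, compounds act on HepG2 cells carrying GAL4-UAS reporter units and a receptor-GAL4 fusion for 24 h. Induced reporter RNA is amplified, fluorescently labelled and sized by capillary electrophoresis, with DMSO as baseline.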
Chain of Oxysterols receptor LXR-alpha (Homo sapiens) (Q13133 whole entry, looked up, the tested form may be a part): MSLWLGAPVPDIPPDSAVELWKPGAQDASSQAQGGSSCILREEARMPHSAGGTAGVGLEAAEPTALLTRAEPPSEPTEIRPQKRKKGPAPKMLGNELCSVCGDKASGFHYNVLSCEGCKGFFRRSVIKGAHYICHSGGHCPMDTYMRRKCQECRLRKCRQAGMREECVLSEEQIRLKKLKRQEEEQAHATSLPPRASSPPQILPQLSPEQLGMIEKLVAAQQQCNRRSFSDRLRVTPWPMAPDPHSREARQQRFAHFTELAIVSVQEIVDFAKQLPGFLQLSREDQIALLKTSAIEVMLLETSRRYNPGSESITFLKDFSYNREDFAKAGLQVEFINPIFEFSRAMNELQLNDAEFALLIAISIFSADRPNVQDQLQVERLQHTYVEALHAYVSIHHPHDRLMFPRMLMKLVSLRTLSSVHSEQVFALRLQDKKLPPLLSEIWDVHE

In test [2] the target is Hepatocyte nuclear factor 4-alpha (Homo sapiens) (UniProt P41235). Nature of the test: ATG_HNF4a_TRANS: Attagene TRANS-FACTORIAL HepG2 Assay for human Hepatocyte Nuclear Factor 4 alpha (HNF4a) (AID 2282982; active means hit-call score of the fitted dose curve at least 0.9, where 1 is the maximum). Conditions: HepG2 HNF4a transactivation reporter, mRNA readout. The gist of the method: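 Readout is fluorescent reporter-transcript fragments resolved by capillary electrophoresis after RT-PCR from HepG2 cells dosed for 24 h. Cells carried transfected GAL4-UAS reporter constructs measuring exogenous NR-GAL4 chimera activity; DMSO served as baseline.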
Chain of Hepatocyte nuclear factor 4-alpha (Homo sapiens) (P41235 whole entry, looked up, the tested form may be a part): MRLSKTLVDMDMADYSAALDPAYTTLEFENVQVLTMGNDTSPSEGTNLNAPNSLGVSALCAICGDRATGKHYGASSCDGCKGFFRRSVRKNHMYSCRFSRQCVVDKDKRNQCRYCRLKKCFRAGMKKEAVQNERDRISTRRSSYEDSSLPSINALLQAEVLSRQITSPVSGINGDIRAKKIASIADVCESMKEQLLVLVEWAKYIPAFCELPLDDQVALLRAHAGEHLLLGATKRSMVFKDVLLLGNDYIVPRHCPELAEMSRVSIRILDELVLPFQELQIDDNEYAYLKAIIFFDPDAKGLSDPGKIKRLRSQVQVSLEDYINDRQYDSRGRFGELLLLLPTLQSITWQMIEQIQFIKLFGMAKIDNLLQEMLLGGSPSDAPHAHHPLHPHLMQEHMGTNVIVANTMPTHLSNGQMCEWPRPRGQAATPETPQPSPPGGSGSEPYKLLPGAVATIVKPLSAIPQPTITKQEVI

Test [3] can be described thus: ATG_M_06_TRANS: Attagene TRANS-FACTORIAL HepG2 Assay for M06 Transcription Factor (Internal Marker) (AID 2282983; active means hit-call score of the fitted dose curve at least 0.9, where 1 is the maximum;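 further: reporter transcript level by RT-PCR then capillary electrophoresis fluorescence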). The settings on record: HepG2 Attagene TRANS M06 internal marker reporter. The gist of the method:
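Internal-marker background readout from a multiplexed TRANS reporter system in HepG2; 24 h dosing; mRNA induction quantified by RT-PCR plus capillary electrophoresis fluorescence; DMSO as negative control and baseline.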

Test [4] is described as follows: ATG_M_32_TRANS: Attagene TRANS-FACTORIAL HepG2 Assay for M32 Transcription Factor (Internal Marker) (AID 2282984; active means hit-call score of the fitted dose curve at least 0.9, where 1 is the maximum;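 further: transcript level of a background control reporter unit measured by RT-PCR and capillary electrophoresis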). The settings on record: HepG2 Attagene TRANS M32 internal marker reporter. The gist of the method: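 Measures reporter mRNA induction in human HepG2 liver cells after 24 h chemical treatment. Transcripts from transiently transfected GAL4-UAS reporter units are amplified, fluorescently labelled and sized by capillary electrophoresis; gain of signal relative to DMSO.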

Test [5] has as its target Transcriptional activator Myb (Homo sapiens) (UniProt P10242). Put plainly: ATG_Myb_CIS: Attagene CIS-FACTORIAL HepG2 Assay for human Myeloblastosis (Myb) Proto-Oncogene Transcription Factor (AID 2282986). Conditions: HepG2 Attagene CIS-FACTORIAL Myb reporter transcription; actives raise or lower the signal. The gist of the method:
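In this HepG2 transient-transfection format, cis-regulated reporter mRNA is quantified 24 h post-dosing by RT-PCR with capillary electrophoresis, fitted bidirectionally to DMSO baseline.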

Test [6] deals with Nuclear respiratory factor 1 (Homo sapiens) (UniProt Q16656). Put plainly: ATG_NRF1_CIS: Attagene CIS-FACTORIAL HepG2 Assay for human Nuclear Respiratory Factor 1 (NRF1) Orphan Gene (AID 2282987). Conditions: HepG2 NRF1 cis-element reporter, Attagene multiplex; actives raise or lower the signal. The gist of the method:
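Using DMSO as baseline, gain- or loss-of-signal was fitted for reporter mRNA levels in HepG2 cells transiently transfected with cis-regulated reporter units. Samples were taken 24 h after dosing and read by RT-PCR with capillary electrophoresis.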

A short description of test [7]: ATG_NFI_CIS: Attagene CIS-FACTORIAL HepG2 Assay for human Nuclear Factor I (NFI) (AID 2282989). The settings on record: HepG2 cis-regulatory reporter, NFI response element transcription; actives raise or lower the signal. The gist of the method: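 Read-out: reporter mRNA via RT-PCR plus capillary electrophoresis with fluorescence detection. Transiently transfected HepG2 (endogenous TF activity on cis promoters), 24 h compound exposure; gain or loss of signal fitted against DMSO.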

In test [8] the target is Myc proto-oncogene protein (Homo sapiens) (UniProt P01106). Put plainly: ATG_Myc_CIS: Attagene CIS-FACTORIAL HepG2 Assay for human Myelocytomatosis (Myc) Proto-Oncogene Transcription Factor (AID 2282990). Conditions: HepG2, Attagene cis-reporter transcription factor activity; actives raise or lower the signal. Summed up: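 Cells of the HepG2 human liver line bear multiple cis-driven reporter transcription units. Reporter mRNA after 24 h exposure is reverse-transcribed, amplified, labelled and resolved by capillary electrophoresis, with gain- or loss-of-signal fitting relative to DMSO.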
Chain of Myc proto-oncogene protein (Homo sapiens) (P01106 whole entry, looked up): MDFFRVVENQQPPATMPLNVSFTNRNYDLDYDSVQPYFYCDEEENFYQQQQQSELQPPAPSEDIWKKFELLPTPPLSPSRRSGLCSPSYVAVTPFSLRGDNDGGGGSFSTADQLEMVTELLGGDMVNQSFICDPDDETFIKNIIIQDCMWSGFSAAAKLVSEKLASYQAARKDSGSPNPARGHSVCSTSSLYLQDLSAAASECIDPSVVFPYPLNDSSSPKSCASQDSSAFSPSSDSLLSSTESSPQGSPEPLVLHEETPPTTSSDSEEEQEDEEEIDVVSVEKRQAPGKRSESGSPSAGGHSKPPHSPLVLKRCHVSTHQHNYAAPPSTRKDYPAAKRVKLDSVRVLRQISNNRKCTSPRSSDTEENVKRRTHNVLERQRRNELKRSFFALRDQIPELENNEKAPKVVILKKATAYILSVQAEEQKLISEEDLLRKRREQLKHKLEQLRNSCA

A short description of test [9]: ATG_NF_kB_CIS: Attagene CIS-FACTORIAL HepG2 Assay for human Nuclear Factor Kappa B (NF-kB) (AID 2282991). Conditions: HepG2 Attagene cis-factorial NF-kB reporter mRNA; actives raise or lower the signal. Summed up:
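Endpoint from a 52-component multiplexed HepG2 reporter panel: cis-regulated transcription units transiently transfected, 24 h dosing, reporter mRNA quantified by RT-PCR and capillary electrophoresis, scored as increase or decrease against DMSO.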

The nature of test [10]: ATG_NRF2_ARE_CIS: Attagene CIS-FACTORIAL HepG2 Assay for human Nuclear Factor Erythroid 2 Related Factor 2 (NFR2) response to Antioxidant Response Elements (ARE) (AID 2282992).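 On AC50: reporter mRNA level measured by RT-PCR and capillary electrophoresis fluorescence.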 Conditions: HepG2 Attagene ARE/NRF2 reporter, transcription factor activity; actives raise or lower the signal. The gist of the method:
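Multiplexed reporter mRNA profiling in HepG2 after a 24 h chemical exposure. Curves fitted in both directions relative to DMSO negative control.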

A short description of test [11]: ATG_Oct_MLP_CIS: Attagene CIS-FACTORIAL HepG2 Assay for human Octamer-Binding Transcription Factor (Oct) (AID 2282993). Conditions: HepG2 Attagene cis-factorial Oct reporter, mRNA; actives raise or lower the signal. The gist of the method: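 Read-out: reporter mRNA via RT-PCR plus capillary electrophoresis of 6-FAM-labelled fragments. Transiently transfected HepG2, 24 h exposure, endogenous TF activity on cis elements. Gain or loss of signal fitted relative to DMSO.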

Test [12] deals with Cellular tumor antigen p53 (Homo sapiens) (UniProt P04637). Nature of the test: ATG_p53_CIS: Attagene CIS-FACTORIAL HepG2 Assay for human p53 Transcription Factor (AID 2282994). Conditions: HepG2 p53 cis-element reporter, Attagene mRNA; actives raise or lower the signal. The gist of the method: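 Multiplexed reporter mRNA assay in human HepG2 liver cells; cis-regulated units report endogenous factor activity. Values come from bidirectional curve fitting against DMSO negative control after 24 h treatment.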
Chain of Cellular tumor antigen p53 (Homo sapiens) (P04637 whole entry, looked up): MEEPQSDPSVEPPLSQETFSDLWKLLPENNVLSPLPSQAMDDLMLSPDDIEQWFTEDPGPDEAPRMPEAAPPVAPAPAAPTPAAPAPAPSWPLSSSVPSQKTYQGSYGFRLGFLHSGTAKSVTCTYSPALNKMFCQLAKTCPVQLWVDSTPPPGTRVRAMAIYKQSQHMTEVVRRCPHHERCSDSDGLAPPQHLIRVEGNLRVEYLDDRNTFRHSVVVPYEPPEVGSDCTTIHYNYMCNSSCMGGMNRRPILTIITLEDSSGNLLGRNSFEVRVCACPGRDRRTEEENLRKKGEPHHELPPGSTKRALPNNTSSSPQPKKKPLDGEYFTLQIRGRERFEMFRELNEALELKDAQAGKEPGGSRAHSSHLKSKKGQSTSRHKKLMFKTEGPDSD

A short description of test [13]: BSK_3C_TissueFactor: BioMAP Diversity Plus: 3C Assay for Tissue Factor Biomarker Activity (AID 2282997). The settings on record: BioMAP 3C HUVEC, tissue factor biomarker readout; actives raise or lower the signal. The gist of the method: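 Endothelial monolayers (human umbilical vein, primary) are dosed, incubated 24 h, and assayed for Tissue Factor by ELISA; DMSO serves as negative control for bidirectional fitting.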

Test [14] can be described thus: BSK_3C_uPAR: BioMAP Diversity Plus: 3C Assay for Urokinase-type plasminogen activator receptor (uPAR) Biomarker Activity (AID 2282998). Conditions: BioMAP 3C HUVEC, uPAR biomarker ELISA; actives raise or lower the signal. Summed up:
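HUVEC primary cells; 24 h post-dose; uPAR by ELISA; gain or loss of signal fitted bidirectionally vs DMSO baseline.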

Test [15] is described as follows: BSK_3C_VCAM1: BioMAP Diversity Plus: 3C Assay for Vascular cell adhesion molecule 1 (VCAM1) Biomarker Activity (AID 2282999). Conditions: BioMAP 3C HUVEC, VCAM1 ELISA, cytokine-stimulated; actives raise or lower the signal. The gist of the method:
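Endothelial cells from human umbilical vein are treated with test chemical. At 24 h, VCAM-1 is measured by ELISA, and responses in either direction are fitted relative to DMSO.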
For orientation: An ELISA detects its analyte on a solid surface through an enzyme-linked reagent.

Test [16] can be described thus: BSK_4H_Eotaxin3: BioMAP Diversity Plus: 4H Assay for Eotaxin 3 Biomarker Activity (AID 2283000).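 On outcome: CCL26 protein level quantified by ELISA in parallel with SRB cytotoxicity check.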 The settings on record: primary human endothelial cells (HUVEC); actives raise or lower the signal. The gist of the method:
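ELISA quantitation of CCL26 (Eotaxin-3) protein from chemically dosed human vascular endothelial cells at 24 h; increases and decreases both scored relative to DMSO-treated baseline.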

Test [17] concerns the target Nuclear receptor subfamily 4 group A member 2 (Homo sapiens) (UniProt P43354). Nature of the test: ATG_NURR1_TRANS: Attagene TRANS-FACTORIAL HepG2 Assay for human Nuclear Receptor Related Protein 1 (NURR1) (AID 2282985; active means hit-call score of the fitted dose curve at least 0.9, where 1 is the maximum). Conditions: HepG2 Attagene TRANS reporter, mRNA readout. The gist of the method:
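Transient transfection of HepG2, human liver cells, with multiple GAL4-UAS reporter transcription units. Cells dosed 24 h, RNA isolated, reverse-transcribed, PCR-amplified, FAM-labelled, HpaI-digested, sized by capillary electrophoresis. DMSO served as negative control.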

Test [18] has as its target Oxysterols receptor LXR-beta (Homo sapiens) (UniProt P55055). Put plainly: ATG_LXRb_TRANS: Attagene TRANS-FACTORIAL HepG2 Assay for human Liver X Receptor beta (LXRb) (AID 2282981; active means hit-call score of the fitted dose curve at least 0.9, where 1 is the maximum). Conditions: HepG2 Attagene TRANS GAL4-LXRb reporter, mRNA. The gist of the method: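 Transient transfection HepG2 (multiplexed RTUs, GAL4-UAS); NR-Gal4 chimera; 24 h exposure; RNA → RT-PCR → 6-FAM primer extension → HpaI → CE; increase vs DMSO.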

Test [19] addresses Bile acid receptor (Homo sapiens) (UniProt Q96RI1). Nature of the test: ATG_FXR_TRANS: Attagene TRANS-FACTORIAL HepG2 Assay for Farnesoid X Receptor (FXR) (AID 2282979; active means hit-call score of the fitted dose curve at least 0.9, where 1 is the maximum;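 further: hits raise reporter mRNA above DMSO so AC50 marks FXR activation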). Conditions: HepG2 Attagene TRANS FXR-GAL4 reporter transcription. The gist of the method:
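After 24 h chemical treatment of transfected HepG2 cells, GAL4-UAS reporter transcripts driven by an exogenous FXR-GAL4 fusion were measured by RT-PCR and capillary electrophoresis. Increases over DMSO were fitted.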

Chain of Bile acid receptor (Homo sapiens) (Q96RI1 whole entry, looked up, the tested form may be a part): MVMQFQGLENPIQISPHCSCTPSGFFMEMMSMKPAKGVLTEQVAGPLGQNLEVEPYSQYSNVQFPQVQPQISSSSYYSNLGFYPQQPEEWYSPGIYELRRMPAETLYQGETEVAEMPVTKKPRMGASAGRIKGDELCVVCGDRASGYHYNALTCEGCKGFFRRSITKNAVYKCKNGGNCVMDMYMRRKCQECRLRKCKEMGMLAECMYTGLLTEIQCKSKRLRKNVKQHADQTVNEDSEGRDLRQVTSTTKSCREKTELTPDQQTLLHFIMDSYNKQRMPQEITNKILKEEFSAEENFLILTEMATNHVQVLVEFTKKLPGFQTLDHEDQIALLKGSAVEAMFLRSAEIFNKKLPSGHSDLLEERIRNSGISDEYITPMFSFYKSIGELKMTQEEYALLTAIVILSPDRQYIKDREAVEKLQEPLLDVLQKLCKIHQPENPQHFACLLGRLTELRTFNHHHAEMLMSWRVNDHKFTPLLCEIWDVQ
Chain of Nuclear respiratory factor 1 (Homo sapiens) (Q16656 whole entry, looked up): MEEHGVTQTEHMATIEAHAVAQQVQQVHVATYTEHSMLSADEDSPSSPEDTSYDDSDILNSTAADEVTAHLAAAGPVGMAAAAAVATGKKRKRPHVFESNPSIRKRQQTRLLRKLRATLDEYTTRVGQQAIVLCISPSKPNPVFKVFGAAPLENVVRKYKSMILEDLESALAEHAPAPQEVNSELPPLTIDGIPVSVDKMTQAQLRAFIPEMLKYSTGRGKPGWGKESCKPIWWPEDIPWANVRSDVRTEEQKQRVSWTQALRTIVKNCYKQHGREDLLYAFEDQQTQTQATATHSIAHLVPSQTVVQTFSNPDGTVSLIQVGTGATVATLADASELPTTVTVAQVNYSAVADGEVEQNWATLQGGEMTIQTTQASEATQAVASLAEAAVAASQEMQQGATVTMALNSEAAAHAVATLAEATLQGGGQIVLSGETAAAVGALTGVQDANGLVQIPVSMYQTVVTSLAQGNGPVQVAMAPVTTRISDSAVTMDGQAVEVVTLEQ
Chain of Transcriptional activator Myb (Homo sapiens) (P10242 whole entry, looked up): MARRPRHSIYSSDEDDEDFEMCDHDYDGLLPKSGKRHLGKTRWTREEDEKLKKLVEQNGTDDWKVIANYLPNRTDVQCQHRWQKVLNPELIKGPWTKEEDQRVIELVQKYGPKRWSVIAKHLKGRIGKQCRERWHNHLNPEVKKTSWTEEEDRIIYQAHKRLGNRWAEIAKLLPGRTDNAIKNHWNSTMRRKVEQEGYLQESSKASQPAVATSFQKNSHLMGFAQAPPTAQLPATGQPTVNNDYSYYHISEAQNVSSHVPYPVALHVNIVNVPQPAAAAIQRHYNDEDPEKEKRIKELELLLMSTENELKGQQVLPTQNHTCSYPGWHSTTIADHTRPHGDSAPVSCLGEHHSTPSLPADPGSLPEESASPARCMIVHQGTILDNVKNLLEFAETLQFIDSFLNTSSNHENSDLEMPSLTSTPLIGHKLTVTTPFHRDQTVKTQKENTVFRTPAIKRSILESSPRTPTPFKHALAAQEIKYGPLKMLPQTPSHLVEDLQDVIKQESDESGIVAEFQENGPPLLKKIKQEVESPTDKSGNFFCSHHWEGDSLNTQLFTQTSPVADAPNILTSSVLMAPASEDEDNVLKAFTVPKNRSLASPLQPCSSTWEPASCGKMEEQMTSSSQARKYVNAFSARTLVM
Chain of Nuclear receptor subfamily 4 group A member 2 (Homo sapiens) (P43354 whole entry, looked up, the tested form may be a part): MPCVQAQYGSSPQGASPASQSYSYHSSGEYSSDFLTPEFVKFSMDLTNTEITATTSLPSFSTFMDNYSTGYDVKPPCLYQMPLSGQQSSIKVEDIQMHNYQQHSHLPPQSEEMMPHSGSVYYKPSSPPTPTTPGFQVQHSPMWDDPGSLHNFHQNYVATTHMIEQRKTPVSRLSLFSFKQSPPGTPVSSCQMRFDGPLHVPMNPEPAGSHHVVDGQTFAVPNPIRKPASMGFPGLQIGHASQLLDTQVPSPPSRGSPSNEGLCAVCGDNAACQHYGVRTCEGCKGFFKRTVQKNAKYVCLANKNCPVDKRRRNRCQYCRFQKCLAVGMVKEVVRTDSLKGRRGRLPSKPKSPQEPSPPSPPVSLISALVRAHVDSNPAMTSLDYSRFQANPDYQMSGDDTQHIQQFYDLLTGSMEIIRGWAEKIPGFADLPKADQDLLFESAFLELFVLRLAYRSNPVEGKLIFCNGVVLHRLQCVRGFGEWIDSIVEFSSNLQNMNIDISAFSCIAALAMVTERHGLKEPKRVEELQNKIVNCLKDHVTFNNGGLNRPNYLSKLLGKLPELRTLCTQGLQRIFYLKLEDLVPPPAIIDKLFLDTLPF
Chain of Oxysterols receptor LXR-beta (Homo sapiens) (P55055 whole entry, looked up, the tested form may be a part): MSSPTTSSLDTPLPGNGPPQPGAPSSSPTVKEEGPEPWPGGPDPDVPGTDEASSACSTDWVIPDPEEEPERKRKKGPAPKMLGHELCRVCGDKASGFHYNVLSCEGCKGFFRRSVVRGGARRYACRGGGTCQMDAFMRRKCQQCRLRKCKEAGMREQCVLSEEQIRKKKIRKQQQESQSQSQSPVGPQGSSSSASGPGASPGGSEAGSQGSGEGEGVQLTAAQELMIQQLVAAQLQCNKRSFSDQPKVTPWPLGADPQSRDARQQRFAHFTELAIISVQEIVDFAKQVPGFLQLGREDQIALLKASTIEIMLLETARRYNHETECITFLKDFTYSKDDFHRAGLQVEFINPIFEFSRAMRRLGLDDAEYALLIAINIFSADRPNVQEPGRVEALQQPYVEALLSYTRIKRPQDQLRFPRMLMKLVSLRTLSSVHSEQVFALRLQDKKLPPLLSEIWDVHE

The AC50 is the concentration giving half of the maximal activity seen. Take `O=c1ssc(Cl)c1Cl`: the compound was called inactive in test [1], in [2], in test [3], in [4], in [5] and in test [7]. Also, in test [12], the compound was classed as inactive. Also, the concentration at half-maximal activity (AC50) was 33.4 µM (active) in [6]; 33.4 µM (active) in [8]; 45 µM (active) in test [9]; 1.08 µM (active) in test [10]; 51.6 µM (active) in [11]; 5.68 µM (active) in test [13]. The AC50 was 6.09 µM (active) in test [14], 5.62 µM (active) in test [15] and 4.22 µM (active) in test [16].

As for `ClC(Cl)(Cl)c1ccccc1`, the outcome in test [3], in [17], in test [5], in test [6], in [7] and in test [8] was inactive. The compound was classed as inactive in [10], in test [11], in test [12], in test [14], in test [15] and in test [16].

As for `c1ccc2c(c1)Nc1ccccc1S2`, the compound was called inactive in test [1], in test [2], in test [3], in test [4], in test [5] and in test [6]. The compound was called inactive in [7], in test [8], in test [11], in [12], in test [13] and in [14]. The result in test [15] and in [16] was inactive. Besides, the AC50 in test [10] is 20.6 µM (active).

Take `CCCN(CCC)c1c([N+](=O)[O-])cc(C(C)C)cc1[N+](=O)[O-]`: the compound was classed as inactive in test [17], in test [5], in test [6], in [7], in test [8] and in test [11]. Also, the result in test [12] was inactive. Besides, the results for the AC50 in [10], in test [14] and in test [15] were 38.4 µM (active), 33.7 µM (active) and 25.8 µM (active), respectively.

In the case of `Cc1cccc(N)c1`, the outcome in test [18], in [2], in test [3], in [4], in test [5] and in [6] was inactive. Further, the compound was classed as inactive in test [7], in [8], in [9], in test [10], in test [11] and in test [12]. Moreover, the outcome in test [13], in [14], in [15] and in test [16] was inactive.

`CCOP(=O)(O)C(N)=O`: the outcome in test [19], in test [18], in test [3], in test [4], in test [5] and in [6] was inactive. Besides, the outcome in test [7], in test [8], in test [10] and in test [11] was inactive.

In the case of `CC(C)(C)c1ccc(O)cc1`, the result in test [19], in [1], in [3], in test [4], in test [5] and in test [8] was inactive. Besides, the outcome in test [13], in test [14] and in test [15] was inactive. For the same compound, the AC50 in test [11] is 166 µM (active); in [12] it was 170 µM (active).

Consider `[N-]=[N+]=[N-]`, for which the call in [3], in test [17], in test [5], in [6], in test [7] and in test [9] was inactive. Also, the call in test [10], in test [11], in test [12], in test [14], in test [15] and in [16] was inactive. The concentration at half-maximal activity (AC50) in test [8] is 100 µM (active).

For `Cc1ccc([N+](=O)[O-])cc1C`, the call in test [19], in test [2], in test [3], in [4], in [5] and in [6] was inactive. Besides, the outcome in [7], in test [8], in [9], in test [10], in [11] and in [14] was inactive. Also, the outcome in [15] and in test [16] was inactive.

As for `CCCCc1ccccc1`, the compound was classed as inactive in test [19], in test [1], in test [17], in [5], in [6] and in [7]. Moreover, the outcome in test [8], in test [10], in test [11], in test [14] and in test [15] was inactive.
